PubChem BioAssay (NCATS)
Inconclusive results are not listed. A number with no mark means an inactive call. Active and inactive are the calls of the source. The call rests on the fitted dose curve; in most records, active means well fitted inhibition curve with a large enough effect; inconclusive means small, poorly fitted or top-dose-only effect; inactive means flat fitted curve, though single readings scatter.

tested on: NIH3T3; assay: Cytotoxic Profiling of Annotated Libraries Using Quantitative High-Throughput Screening (AID 1296008); details: Five cell lines viability, CellTiter-Glo ATP luminescence, 48-72 h; max response: active compounds read low; further: nearly all actives have a fitted effect of over 60% in size
Procedure, shortened: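 Compounds were pin-transferred onto cells and incubated 48 or 72 hr at 37 degree Celsius, 95% humidity. CellTiter-Glo was added, plates sat 10 min at room temperature, then ATP-coupled luminescence was imaged as the viability read-out.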
On the % scale 0 is the no-effect control and ±100 the full control effect; potency means the concentration at half of the fitted maximal effect.

SMILES | max response [%] | Potency
C#CCCCn1cc(-c2cccc3c2N[C@H](C)CC(=O)N3)cn1 | -3.84 | –
COC(=O)Nc1cc(Nc2cc(NC3CC3)c3ncc(C#N)n3n2)c(Cl)c(N2CCN(C)CC2)c1 | – | 14800 nM (active)
CCCC1(CCC)CCC2(CCN(CCCN(CC)CC)C2)CC1 | – | 3660 nM (active)
COc1ccc(N(C(=O)Nc2c(C)cccc2C)c2cc(Nc3ccc(N4CCN(C)CC4)cc3)ncn2)c(OC)c1 | – | 2060 nM (active)
CN1C(=O)c2sccc2N(C)c2nc(Nc3ccc(S(N)(=O)=O)cc3)ncc21 | – | 16600 nM (active)
CC(C)NCCCn1c(Sc2cc3c(cc2I)OCO3)nc2c(N)ncnc21 | – | 291 nM (active)
O=C(Nc1ccc(Cl)cc1)C1CCCN(C(=O)c2cccc(-c3ccco3)c2)C1 (centres undefined) | -26.4 | –
COc1c(C)cnc(Cn2cc(C#CCC(C)(C)O)c3c(Cl)nc(N)nc32)c1C | – | 206 nM (active)
Cc1cc(-c2nc(-c3ccc(OC(F)(F)F)cc3)no2)nn1Cc1ccnc(N2CCN(C3CC3)CC2)c1 | -14.2 | –
CCOC(=O)[C@@]1(CCCCCCOc2ccc(Cl)cc2)CO1 | -15.5 | –
COC(C)(C)CCn1nc(Nc2c(C)cccc2C)c2cnc(Nc3ccc(OCCN4CCCC4)c(F)c3)nc21 | – | 411 nM (active)
CCOC(=O)c1cnc2ccc(-c3cncc(NS(=O)(=O)c4ccccc4)c3)cn12 | – | 1160 nM (active)
CN1CCC(NC(=O)c2cc(-c3c(O)cc(O)cc3Oc3ccc([N+](=O)[O-])cc3)on2)CC1 | – | 5800 nM (active)
COc1cc(N2CCC(N3CCN(C)CC3)CC2)ccc1Nc1ncc(Cl)c(Nc2ccccc2P(C)(C)=O)n1 | – | 1640 nM (active)
